# Mdm2-MdmX inh – human Mdm2/MdmX binding inhibition; O15151+Q00987; SaOS-2 split-luciferase Mdm2/MdmX complementation, luminescence; inhibition, % at 8 µM; hit rate 3% among 330,000;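 active = inhibition of at least 50% at 8 µM in the primary screen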
# tim10-1 inh – inhibits growth of tim10-1 mutant yeast | S. cerevisiae tim10-1 ts strain growth, BacTiter-Glo, 24 h | inhibition, % at 20 µM | hit rate 2.2% among 330,000;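 active = inhibition of at least 40%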;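 also: mutant grown at 25 °C; 0% = DMSO wells with yeast and 100% = wells holding no yeast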
# tim23-1 inh – tim23-1 yeast growth inhibition | S. cerevisiae tim23-1 growth, BacTiter-Glo luminescence, 24 h | AID 463212 | inhibition, % at 20 µM | hit rate 1.3% among 330,000;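 active = growth inhibition of the mutant yeast at or above 50%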;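 also: temperature-sensitive mutant grown at 25 °C; plate controls were DMSO-treated mutant yeast for no effect and medium wells lacking yeast for full effect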
# MPTP block – permeability transition pore inhibition; isolated mouse mitochondria, Ca2+ swelling absorbance, 30 min; inhibition, % at 10 µM; hit rate 1.4% among 360,000;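 active = inhibition of 50% or more, scaled per plate between neutral and stimulator controls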;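 also: 0% = DMSO wells given calcium and 100% = 1 mM EGTA wells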
# TIM10 inh – TIM10 yeast growth inhibition; S. cerevisiae TIM10 strain growth, BacTiter-Glo luminescence, 24 h; inhibition, % at 10 µM; hit rate 1.4% among 330,000; AID 463195;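 active = inhibition of 40% or more at the single tested concentration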;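 also: wild-type TIM10 isogenic control strain grown at permissive 25 °C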
# tim10-1 confirm – tim10-1 yeast growth inhibition, confirmed; hit rate 56% among 7,400; S. cerevisiae tim10-1 ts strain growth, BacTiter-Glo, 24 h; shares compounds with tim10-1 inh; AID 463213; inhibition, % at 20 µM;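 active = inhibition of yeast growth at or above a set limit in either of two repeat tests at 20 µM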;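 also: tim10-1 mutant grown at permissive 25 °C to find synthetic lethal compounds; 0% = DMSO yeast wells and 100% = medium wells without yeast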
# tim10 confirm – confirmation of TIM10 yeast growth inhibitors | shares compounds with TIM10 inh | S. cerevisiae tim10 strain growth, BacTiter-Glo luminescence, 24 h | AID 463215 | hit rate 63% among 4,600 | inhibition, % at 10 µM;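 active = inhibition of yeast growth at or above a set limit in either of two replicates at 10 µM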;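 also: this counterscreen used the strain with wild-type TIM10; 0% = yeast with DMSO and 100% = medium wells lacking yeast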
# An asterisk follows results filed as active; x = not tested or not shown. A selection: hits, their analogues and other compounds. The true share with any hit is near 6.3%.
SMILES,Mdm2-MdmX inh,tim10-1 inh,tim23-1 inh,MPTP block,TIM10 inh,tim10-1 confirm,tim10 confirm
CC(=O)c1cc(NC(=O)c2ccccc2)c(=O)oc1C,-12.0,15.0,21.9,0.4,17.6,x,x
COc1cc(/C=C2/N=C(C3CCCCC3)OC2=O)cc(OC)c1OC,-0.9,43.2*,39.4,-0.5,43.7*,33.2*,29.1
C/C(=N/NC(=S)Nc1cccc(C)c1)c1cccc([N+](=O)[O-])c1,-16.9,51.9*,35.9,4.4,49.4*,42.8*,40.6*
O=C1C2C(c3ccccc3)=NN(c3ccccc3)C2C(=O)N1c1ccccc1 (stereo unspecified),-16.4,59.5*,47.7,1.1,59.2*,49.0*,-18.9
CC(C)c1ccc(NC(=S)NCc2cccs2)cc1,-21.1,55.8*,39.5,41.0,44.5*,36.2*,41.5*
COc1ccc(NC(=O)c2cc3c(Cl)nc4ccccc4c3s2)cc1OC,-2.7,7.9,7.3,7.4,2.9,x,x
CC(=O)c1cccc(-c2ccnc3c2CC(C(=O)Nc2ccccc2)O3)c1 (stereo unspecified),x,x,x,0.1,x,x,x
O=C1CC(N2CCC(c3nc4ccccc4o3)CC2)C(=O)N1c1cc(Cl)cc(Cl)c1 (stereo unspecified),17.5,40.8*,32.6,6.6,40.5*,11.8,21.6
O=C(Cc1ccccc1)NC(=S)Nc1cc(C(F)(F)F)ccc1Cl,-3.7,2.0,-1.9,3.0,8.9,x,x
Cc1c(N2C(=O)/C(=C\C3CC=CCC3)SC2=S)c(=O)n(-c2ccccc2)n1C (stereo unspecified),-20.5,45.5*,47.8,-1.8,42.1*,39.4*,33.3*
CCCc1[nH]nc2c1C(c1ccsc1)C(C#N)=C(N)O2 (stereo unspecified),33.8,46.9*,40.0,1.9,46.0*,26.2,16.5
Cc1nnc(NC(=O)C2CCN(S(=O)(=O)c3cc([N+](=O)[O-])ccc3Cl)CC2)o1,15.4,17.2,20.1,1.1,3.6,x,x
CC1(CC(=O)N/N=C/c2ccc(OCc3ccc(Cl)cc3Cl)cc2)OCCCO1,-113.1,63.3*,42.0,-0.6,49.2*,41.1*,1.9
Cc1nnc(N/N=C/c2cccc(C(F)(F)F)c2)n1N,5.3,12.9,7.4,-1.7,18.4,x,x
Cc1ccc(C(OCC(O)CNCc2ccc(F)cc2)c2ccccc2)cc1 (stereo unspecified),25.3,63.6*,39.7,7.8,68.1*,74.4*,61.0*
CN(C)/N=C/c1ccc(Sc2ccc([N+](=O)[O-])cc2[N+](=O)[O-])o1,7.7,42.9*,26.6,1.4,40.3*,43.6*,46.8*
CC(C)C[C@@H]1COc2cccc(N3CCSCC3)c2S(=O)(=O)N1,x,x,x,-0.8,x,x,x
O=C(N/N=C\c1ccccc1OCc1ccccc1)c1ccco1,9.2,43.4*,33.8,2.1,50.3*,21.6,31.0*
COC(=O)C(=C/C(C)=C/c1cccnc1)C(=O)OC,11.5,50.5*,42.4,0.7,49.9*,41.1*,46.0*
Cc1ccc(CC(=O)O/N=C(\N)Cc2ccc([N+](=O)[O-])cc2)cc1,-1.5,73.2*,44.4,3.7,60.0*,77.3*,62.7*
O=C1OC(c2ccccc2)=N/C1=C/c1cccc(OC(=O)c2cccs2)c1,-14.6,48.3*,9.0,-0.1,51.4*,25.1,-0.1
CC(=O)c1cccc2c1OC(C)C(=O)N2Cc1ccc(Cl)cc1 (stereo unspecified),x,x,x,-0.5,x,x,x
O=C(c1cccc(Cl)c1)N1CCC(=O)N(C(COCc2cccc(Cl)c2)Cc2ccccc2)CC1 (stereo unspecified),12.1,27.8,1.7,-0.6,5.4,x,x
CCN(CC)C(=O)c1ccc2c(c1[N+](=O)[O-])C(=O)c1ccccc1C2=O,-41.6,60.1*,37.9,x,52.9*,44.1*,-25.9
O=c1c2cccc3c2c(nn1CN1CCOCC1)-c1ccccc1-3,43.1,52.9*,25.1,0.0,41.1*,24.6,51.5*
SMILES,Mdm2-MdmX inh,tim10-1 inh,tim23-1 inh,MPTP block,TIM10 inh,tim10-1 confirm,tim10 confirm
CCCCN1C(=O)C(CC(=O)NCCCCc2ccccc2)CC(C(=O)N2CCCCCC2)=C1C (stereo unspecified),x,x,x,0.9,x,x,x
Cc1cccc(C(=O)NC(=S)Nc2ccc(Cc3ccncc3)cc2)c1,16.3,47.8*,29.6,-1.1,45.9*,30.8*,34.5*
O=C(COc1ccc(Cl)cc1Cl)NNC(=S)NCc1ccco1,-35.3,46.1*,28.4,3.2,49.7*,37.0*,39.8*
COc1ccc(CNC(=O)Nc2nnc([C@@H]3C[C@H](O)[C@@H](CO)O3)s2)cc1,x,x,x,-1.5,x,x,x
CCN1C(=O)[C@H]2[C@@H](c3ccc(OC)cc3)N[C@]3(CCCN(Cc4ccc(Br)cc4)C3=O)[C@H]2C1=O,x,x,x,-1.5,x,x,x
CCCCn1nnnc1C1(C)CCC(=O)N1CCc1ccccc1F (stereo unspecified),x,x,x,0.6,x,x,x
O=c1c2c(nc(NCCO)n1CC1CCCCC1)-c1ccccc1CC21CCCC1,41.1,54.7*,43.5,0.5,52.2*,37.5*,-34.6
CC1(C(=O)NCc2ccc(Cl)cc2)CCN1C(=O)Cc1cccs1 (stereo unspecified),x,x,x,0.5,x,x,x
CCC[C@H]1CN(c2ccccc2)C(=O)[C@@H]1CC(=O)NC,x,x,x,-0.2,x,x,x
COc1ccc(C2=NNC(c3ccco3)=Nc3ccc(F)cc32)cc1,-2.9,15.7,37.4,-0.9,9.7,x,x
COc1ccc(S(=O)(=O)N2CCCC(c3cc(C(=O)NCc4cccnc4)no3)C2)cc1 (stereo unspecified),x,x,x,0.8,x,x,x
CCc1cc2ccc(C)cc2nc1SCC(=O)NNC(=O)c1ccco1,32.9,40.1*,12.0,2.3,42.3*,19.6,14.8
c1ccc2c(c1)nc(N1CCOCC1)c1c3ccccc3[nH]c21,-3.6,40.3*,44.1,-2.4,49.0*,20.6,61.0*
COc1ccc(NC(=S)NCCc2ccccc2)c(OC)c1,-19.9,28.1,20.8,-2.4,-5.3,x,x
COC(C/C=C/C(=O)[C@H](C)OCc1ccccc1)OC,-14.5,51.7*,47.1,-0.4,45.7*,47.7*,46.1*
CCOC(=O)N1CCN(S(=O)(=O)c2ccc(C(=O)N(CCN(CC)CC)c3nc4ccc(C)cc4s3)cc2)CC1,9.2,48.0*,31.3,-0.2,40.0,35.0*,14.0
O=c1oc2ccc(Br)cc2cc1-c1nc2ccccc2o1,-0.2,4.2,7.1,0.4,-2.7,x,x
CC1(C)C(=O)C2(CCCCC2)C(=O)OC1c1ccc(O)cc1 (stereo unspecified),1.6,45.6*,48.8,-1.2,43.7*,38.3*,42.5*
COc1ccc(/C(C)=N/NC(=S)NCCc2ccccc2)cc1,9.8,41.3*,44.3,-3.3,47.3*,34.7*,12.9
CC(OC(=O)[C@@H](NS(=O)(=O)c1ccccc1)C(C)C)C(=O)c1c(N)n(C)c(=O)n(C)c1=O (stereo partly specified),x,x,x,-0.7,x,x,x
CCN1CCN(c2cc3c(nn2)Oc2ccccc2N3C)CC1,-54.7,44.2*,44.6,-1.3,77.3*,56.7*,71.1*

# Assay outcomes deposited in PubChem by Sanford-Burnham Center for Chemical Genomics.
